# Test results reported in PubChem BioAssay.
# Where “and” joins values, the source holds several entries; their conditions need not be identical. Identical values can stand only once.
# Assay: basal RPMI8226 viability, no added stimulus, profiling panel, cell-based, calcein-AM fluorescence, 48 h, PK04 Diversity Set (AID 1166);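 note: cells grown under basal conditions without added stimulus; test concentration not given here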
# Settings: RPMI8226 myeloma viability, higher = more signal
row,Structure (SMILES),z-score
1,C[N+](C)(C)CCCCNC(=O)[C@H]1C[C@H]2C(=O)N[C@@H](CCCC[N+](C)(C)C)C(=O)N2[C@H]1c1ccc(O)cc1,-0.598 and -0.804
2,O=c1n(-c2ccccc2)c(=O)n2n1CC[C@@H]1C(=NOC[C@@H](O)COCc3ccco3)[C@H]3O[C@H]3[C@@H](O)[C@@H]12,-0.246 and -0.624
3,C=C[C@@H](C)[C@H](O)c1ccc(O)c2ccccc12,-0.808 and -0.695
4,COC(=O)C1=C(C)N(Cc2ccccc2)C2=C(C(C)=O)C[C@@](O)(C(=O)OC)C(=O)N2[C@@H]1c1ccccc1,-0.0117 and 1
5,CCC[C@@H]1C[C@@]1(CCC)[C@@H](NC(=O)c1ccc(-c2ccccc2)cc1)c1cccc(Cl)c1,-2.94 and -1.06
6,C=CCN(CCCC)C(=O)C1N(CCOCCO)C(=O)C2C(C(=O)O)C3C=CC21O3 (stereo not given),-0.234 and 0.295
7,C=CCN(Cc1ccccc1)C(=O)C1N(CCOCCO)C(=O)C2C(C(=O)O)C3C=CC21O3 (stereo not given),0.953 and -1.25
8,C=CC[C@@H](O)c1ccc(O)c2ccccc12,-3.06 and -4.28
9,CO[C@@H]1C=CCC(=O)N2CCC[C@H]2C(=O)OC[C@H](C)C(=O)OC[C@H]1C,-0.87
10,CN1C(=O)C2CC=C([C@H]3Oc4ccccc4S(=O)(=O)N4CCC[C@@H]34)CC2C1=O (stereo not given in full),-0.177 and -0.215
11,CCOC(=O)c1ccc(NC(=O)O[C@H]2[C@H](OC(=O)Nc3ccccc3)[C@@H](OC(=O)Nc3ccccc3)[C@@H](OC)O[C@@H]2CO)cc1,-1.56 and -2.49
12,C=CCN(Cc1ccccc1)C(=O)C(c1cccs1)N(C(=O)/C=C\C(=O)O)c1c(Cl)cccc1CO (stereo not given),1 and -0.538
13,CC(CO)N1C(=O)[C@@H]2C3C(=O)OCCC=C[C@H]3OC23C=CCN(CCN2CCOCC2)C(=O)[C@@H]13 (stereo not given in full),-0.174 and -0.382
14,CO[C@H]1COC(=O)CC=C[C@@H](C)COC(=O)[C@@H](OCc2ccccc2)C=C[C@@H]1C,0.608
15,CCCC[C@@H]1CN2[C@@H](CC[C@@H](C)[C@@H]2c2ccc(Br)cc2)C(=O)O1,0.309 and -0.616
16,CCN1C(=O)[C@H]2[C@H]3[C@H](O)[C@H](O)CC(=NOC[C@@H](O)COCc4ccco4)[C@@H]3CC[C@H]2C1=O,-1.35 and -1.38
17,C=CCN(CCCCC)C(=O)C(c1cccs1)N(C(=O)/C=C\C(=O)O)c1ccc(CCO)cc1 (stereo not given),-0.174 and 0.104
18,C=CCN(C(=O)C1N(c2c(Cl)cccc2CO)C(=O)C2C(C(=O)O)C3C=CC21O3)c1ccc(OC)cc1 (stereo not given),-0.998 and 0.529

row,Structure (SMILES),z-score
1,C=CCN(CCCC)C(=O)C1N(C(C)(C)CO)C(=O)C2C(C(=O)O)C3C=CC21O3 (stereo not given),-0.539 and 0.144
2,C=C[C@@H](C)[C@@H](O)c1ccc(OCCO)cc1,-0.754 and 0.96
3,C=CCN(CCCCC)C(=O)C1N(C(C)(C)CO)C(=O)C2C(C(=O)O)C3C=CC21O3 (stereo not given),-0.187 and -0.148
4,CCOC(=O)[C@@H]1CC2O[C@]23C[C@@H]1C(=O)N1CCC[C@@H]1[C@H]3O[Si](C)(C)C(C)(C)C (stereo not given in full),-0.55 and -0.467
5,CCOC(=O)C[C@H]1[C@H](OC(=O)c2ccccc2-c2ccccc2)[C@@H](NC(=O)Cc2ccc(OC)cc2)c2cc(OCCCO)ccc2N1C(=O)Cc1ccc(OC)cc1,0.869 and -0.427
6,COC(=O)CC=C[C@@H](C)[C@@H](CO)NS(=O)(=O)c1ccc(C)cc1,-0.101 and 0.667
7,C[N+](C)(C)CCCCCCNC(=O)[C@@H]1C[C@@H]2C(=O)N[C@@H](CCCC[N+](C)(C)C)C(=O)N2[C@@H]1c1ccc(O)cc1,-0.587 and 0.392
8,COC(=O)C1=C(C)N(Cc2ccccc2)C2=C3C(=O)CCC[C@@H]3[C@@](O)(C(=O)OC)C(=O)N2[C@@H]1c1ccccc1,0.28 and -2.5
9,O=C1C[C@]2(c3ccc([N+](=O)[O-])cc3)C(=O)N(Cc3ccccc3)c3cc(CO)ccc3[C@H]2N1C1CCCCC1,-0.684 and -2.65
10,CC(C)=CCCC(C)=CCON=C1C[C@@H](O)[C@@H](O)[C@@H]2[C@@H]3C(=O)N([C@@H](C)c4ccccc4)C(=O)[C@@H]3CC[C@H]12,-0.0017
11,C[C@@H]1CC[C@H]2C(=O)NC[C@@H](O)CN2[C@H]1c1ccc(Br)cc1,-0.239 and -0.0289
12,COc1ccc(O[C@H]2C=C[C@@H](c3ccccc3)O[C@@H]2COC(=O)CCC(C)=NO[C@H](C)c2cn([C@H](CO)Cc3ccccc3)nn2)cc1,-2.54 and -1.69
13,C=CCN(CCCC)C(=O)C(c1cccs1)N(C(=O)/C=C\C(=O)O)c1c(Cl)cccc1CO (stereo not given),-0.097 and -0.435
14,CC(CO)N1C(=O)[C@@H]2C3C(=O)OCCC=C[C@H]3OC23C=CCN(c2ccc(Cl)cc2)C(=O)[C@@H]13 (stereo not given in full),0.622 and -0.222
15,C=CCN(C(=O)C(c1cccs1)N(CCOCCO)C(=O)/C=C\C(=O)O)C(C)(C)C (stereo not given),0.116 and 0.954
16,C=C[C@H](OC)[C@@H](O)c1ccc(O)c(F)c1,0.544 and 0.196
17,CC(CO)N1C(=O)[C@@H]2C3C(=O)OCCC=C[C@H]3OC23C=CCN(C(C)(C)C)C(=O)[C@@H]13 (stereo not given in full),-0.0799 and 0.143
